Entries with a potency or affinity are not part of this list. Calls of active or inactive are those of the source.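 Rule for the calls: active = growth signal falls, with fitted half-maximal dose at most ten times the top valid dose; inconclusive = flat curve with a partial drop, or a poorly fitting curve; inactive = the rest, including compounds that raise signal.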
Assay: single-agent toxicity toward C. albicans – CaCi-2 strain, no fluconazole, dry powder, set 4, counter-screen for reversing antifungal drug resistance, dose response (AID 488932)
Conditions: C. albicans CaCi-2 (fluconazole-resistant clinical isolate) growth, Alamar Blue, 48 h; series mostly up to 26 µM

| Structure (SMILES) | outcome |
| --- | --- |
| O=C(c1ccc(Cl)cc1)N1CCN(c2ccnc3ccccc23)CC1 | inactive |
| O=S(=O)(c1ccc(Cl)cc1)N1CCN(c2ccnc3cc(Cl)ccc23)CC1 | inactive |
| O=C(C1CCCC1)N1CCN(c2ccnc3cc(Cl)ccc23)CC1 | inactive |
| O=C(c1cccc(Cl)c1)N1CCN(c2ccnc3cc(Cl)ccc23)CC1 | inactive |
| Clc1ccc2c(N3CCNCC3)ccnc2c1 | inactive |
| O=C(c1ccc(Cl)cc1)N1CCN(c2ccccn2)CC1 | inactive |
| Cc1cccc(N2CCN(C(=O)c3ccc(Cl)cc3)CC2)n1 | inactive |
| Cc1cc(N2CCN(C(=O)c3ccc(Cl)cc3)CC2)c2ccc(F)cc2n1 | inactive |
| O=C(Nc1ccc(Cl)cc1)N1CCN(c2ccnc3cc(Cl)ccc23)CC1 | inactive |
| Cc1cc(N2CCN(C(=O)c3ccc(Cl)cc3)CC2)c2ccccc2n1 | inactive |
| O=C(C1CCC1)N1CCN(c2ccnc3cc(Cl)ccc23)CC1 | inactive |
| O=C(c1ccc(Cl)cc1)N1CCN(c2ccc(Cl)cc2)CC1 | inactive |
| COc1ccc(OC)c2c(C)cc(N3CCN(C(=O)c4ccc(Cl)cc4)CC3)nc12 | inactive |
| CC(C)C(=O)N1CCN(c2ccnc3cc(Cl)ccc23)CC1 | inactive |
| O=C(c1ccc(Cl)cc1)N1CCN(c2ccnc3cc(Cl)ccc23)CC1 | inactive |
| O=C(c1ccc(Cl)c(Cl)c1)N1CCN(c2ccnc3cc(Cl)ccc23)CC1 | inactive |
| O=C(c1ccccc1)N1CCN(c2ccnc3cc(Cl)ccc23)CC1 | inactive |
| O=C(c1ccc(Cl)cc1)N1CCN(c2cccc(C(F)(F)F)n2)CC1 | inactive |
| O=C(c1ccc(Cl)cc1)N1CCN(c2ncnc3ccccc23)CC1 | inactive |
| O=C(c1cccs1)N1CCN(c2ccnc3cc(Cl)ccc23)CC1 | inactive |
| O=C(c1ccc(Cl)cc1)N1CCNCC1 | inactive |
| O=C(c1ccc(Cl)cc1)N1CCN(c2ccncc2)CC1 | inactive |
